Assay results from PubChem BioAssay (EPA / NIEHS).
Several values for one entry are separate records, joined by “and”; a condition that tells them apart may be missing. Equal values may be shown once. Inconclusive results are not listed. Activity calls are given as the source filed them. Rule for the calls, unless noted: active = hit-call score of the fitted dose curve at least 0.9, where 1 is the maximum; inactive = score below 0.9.

Assay: CCTE_Simmons_MITO_viability: CellTiter-Glo Viability Assessment for CCTE's HepG2 Seahorse XF Respirometric Screening Assay [post-hoc], Simmons Lab (AID 2284007; active = hit-call score of the fitted dose curve at least 0.9, where 1 is the maximum;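 for AC50: cells exposed to chemical for 90 min before the ATP read; actives lower ATP signal relative to DMSO baseline meaning reduced viability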)
How it was run: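 Luciferase-coupled ATP read-out after the Seahorse run: HepG2 cells treated 90 minutes with test chemical, 7-point series of 125 nM–100 uM final, in triplicate biological runs. Vehicle DMSO; dichlone as positive control over 8 concentrations.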
For `CCCCCCCCCCCCN1CCCC1=O`, the outcome was “inactive”. For `OC1CCC(C2CCCCC2)CC1` (centres undefined), the outcome was “inactive”. For `NC(=O)N(O)[C@@H]1C=C[C@H](Oc2cccc(Oc3ccc(F)cc3)c2)C1`, the outcome was “inactive”. For `O=[N+]([O-])c1ccc(O)cc1`, the outcome was “inactive”. For `Nc1cccc2c(N)cccc12`, the outcome was “inactive”. With `CCc1nn(C2CCCCC2)c2cc(C3(C#N)CCC(C(=O)O)CC3)ccc12` (centres undefined) the outcome was “inactive”. With `Oc1cc2ccccc2c2ccccc12` the AC50 was 6.92 µM (active). With `CCCOC(=O)c1ccc(O)cc1` the outcome was “inactive”. With `CC[C@H](c1ccc(O)cc1)[C@@H](CC)c1ccc(O)cc1` the AC50 was 12.6 µM (active). With `NC(=O)N1C(=O)C(C(=O)c2cc(Cl)cs2)c2cc(F)c(Cl)cc21` (centres undefined) the AC50 was 2.3 µM (active). For `O=C(O)Cc1cc(I)c(Oc2cc(I)c(O)c(I)c2)c(I)c1`, the outcome was “inactive”. With `Cc1cc(CCN2CCN(c3nsc4ccccc34)CC2)cc2c1NC(=O)CC2(C)C` the AC50 was 9.34 µM (active).

Assay: CCTE_Shafer_MEA_acute_spike_number: CCTE's Neural Acute Assay for Total Number of Spikes, Shafer Lab (AID 2284008);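 for AC50: curve fitted for decrease in spike count so AC50 reflects inhibitors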
How it was run: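 Using an adaptive detector set to 8x rms noise, spikes were counted in 40-min windows before and after compound addition (0.03-40 uM) to rat cortical networks at 37 C; the well-level change from baseline was analysed relative to DMSO.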
In the case of `CCC(=C(c1ccc(O)cc1)c1ccc(OCCN(C)C)cc1)c1ccccc1`, the outcome is reported as “inactive”. In the case of `CN(C)C=O`, the outcome is reported as “inactive”. In the case of `CCCCCCCCCCCCN1CCCC1=O`, the outcome is reported as “inactive”. For `O=c1c(-c2ccc(O)cc2)coc2cc(O)ccc12`, the AC50 was 3.28 µM (active). With `CCCCCCCCCCCCc1ccccc1S(=O)(=O)O` the outcome was “inactive”. With `OC1CCC(C2CCCCC2)CC1` (centres undefined) the AC50 was 20 µM (active). With `CC(C)CCCCCCOC(=O)CCCCC(=O)OCCCCCCC(C)C` the outcome was “inactive”. With `CC(=O)NC1(c2cccc(F)c2)CCN(CC[C@@]2(c3ccc(Cl)c(Cl)c3)CN(c3ccccc3)C(=O)CO2)CC1` the AC50 was 1.47 µM (active). In the case of `NC(=O)N(O)[C@@H]1C=C[C@H](Oc2cccc(Oc3ccc(F)cc3)c2)C1`, the outcome is reported as “inactive”. In the case of `CC(C)(C)c1cc(C(C)(C)C)c(O)c(C(C)(C)C)c1`, the outcome is reported as “inactive”. With `CN1CCC[C@H]1c1cccnc1` the outcome was “inactive”. With `O=C(O)c1ccccc1C(c1ccc(O)cc1)c1ccc(O)cc1` the outcome was “inactive”. With `Oc1cc2ccccc2c2ccccc12` the outcome was “inactive”. For `CN1CCN(c2ccccc2/C=C2\SCCN(c3ccc(Cl)c(Cl)c3)C2=O)CC1`, the AC50 was 10.3 µM (active). For `CCCOc1sc(C(=O)N2CCC(c3cc(CN)ccc3F)CC2)c(C)c1Br`, the outcome was “inactive”. In the case of `CC[C@H](c1ccc(O)cc1)[C@@H](CC)c1ccc(O)cc1`, the outcome is reported as “inactive”. In the case of `CCc1ccc(CCOc2ccc(CC3SC(=O)NC3=O)cc2)nc1` (centres undefined), the outcome is reported as “inactive”. For `OCCC(F)(F)C(F)(F)C(F)(F)C(F)(F)C(F)(F)C(F)(F)C(F)(F)C(F)(F)F`, the outcome was “inactive”. With `CC#C[C@]1(O)CC[C@H]2[C@@H]3CCC4=CC(=O)CCC4=C3[C@@H](c3ccc(N(C)C)cc3)C[C@@]21C` the AC50 was 1.74 µM (active) and 2.84 µM (active). With `CCCCCCCCCCCCCCCS(=O)(=O)Oc1ccccc1` the outcome was “inactive”. In the case of `Cc1cc(CCN2CCN(c3nsc4ccccc34)CC2)cc2c1NC(=O)CC2(C)C`, the AC50 is reported as 8.94 µM (active).

Assay: CCTE_Shafer_MEA_acute_firing_rate_mean: CCTE's Neural Acute Assay for Mean Firing Rate, Shafer Lab (AID 2284009);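 note: analyzed for loss of signal so actives lower firing rate relative to DMSO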
How it was run: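 Spontaneous spiking of primary rat cortical networks, DIV 13/15, 37 C. Compound 0.03-40 uM, n ≥3 wells; 40 min baseline vs 40 min treated. Endpoint fitted in loss-of-signal direction against DMSO.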
For `CCC(=C(c1ccc(O)cc1)c1ccc(OCCN(C)C)cc1)c1ccccc1`, the outcome was “inactive”. With `CN(C)C=O` the outcome was “inactive”. With `CCCCCCCCCCCCN1CCCC1=O` the outcome was “inactive”. With `O=c1c(-c2ccc(O)cc2)coc2cc(O)ccc12` the outcome was “inactive”. With `CCCCCCCCCCCCc1ccccc1S(=O)(=O)O` the outcome was “inactive”. For `OC1CCC(C2CCCCC2)CC1` (centres undefined), the AC50 was 20 µM (active). For `CC(C)CCCCCCOC(=O)CCCCC(=O)OCCCCCCC(C)C`, the outcome was “inactive”. In the case of `CC(=O)NC1(c2cccc(F)c2)CCN(CC[C@@]2(c3ccc(Cl)c(Cl)c3)CN(c3ccccc3)C(=O)CO2)CC1`, the AC50 is reported as 1.47 µM (active). With `NC(=O)N(O)[C@@H]1C=C[C@H](Oc2cccc(Oc3ccc(F)cc3)c2)C1` the outcome was “inactive”. With `CC(C)(C)c1cc(C(C)(C)C)c(O)c(C(C)(C)C)c1` the outcome was “inactive”. With `CN1CCC[C@H]1c1cccnc1` the outcome was “inactive”. In the case of `O=C(O)c1ccccc1C(c1ccc(O)cc1)c1ccc(O)cc1`, the outcome is reported as “inactive”. With `Oc1cc2ccccc2c2ccccc12` the outcome was “inactive”. For `CN1CCN(c2ccccc2/C=C2\SCCN(c3ccc(Cl)c(Cl)c3)C2=O)CC1`, the AC50 was 10.5 µM (active). For `CCCOc1sc(C(=O)N2CCC(c3cc(CN)ccc3F)CC2)c(C)c1Br`, the outcome was “inactive”. In the case of `CC[C@H](c1ccc(O)cc1)[C@@H](CC)c1ccc(O)cc1`, the outcome is reported as “inactive”. With `CCc1ccc(CCOc2ccc(CC3SC(=O)NC3=O)cc2)nc1` (centres undefined) the outcome was “inactive”. With `OCCC(F)(F)C(F)(F)C(F)(F)C(F)(F)C(F)(F)C(F)(F)C(F)(F)C(F)(F)F` the outcome was “inactive”. With `CC#C[C@]1(O)CC[C@H]2[C@@H]3CCC4=CC(=O)CCC4=C3[C@@H](c3ccc(N(C)C)cc3)C[C@@]21C` the AC50 was 1.74 µM (active) and 2.84 µM (active). With `CCCCCCCCCCCCCCCS(=O)(=O)Oc1ccccc1` the outcome was “inactive”. In the case of `Cc1cc(CCN2CCN(c3nsc4ccccc34)CC2)cc2c1NC(=O)CC2(C)C`, the AC50 is reported as 8.94 µM (active).
